The record followed here is PubChem BioAssay.

Structures are written as SMILES. Active and inactive are the calls of the source.

Test [1] deals with Plasmodium falciparum Sir2 (PF13_0152, Sir2A). As to the kind of experiment: Plasmodium falciparum Sir2A binding compounds – biochemical, small-molecule microarray, 635 nm fluorescence, primary screen (AID 1098).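 Further: score merges spot fluorescence intensity with its signal-to-noise ratio.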 As to conditions: fluorescence 635 nm, higher = more signal.
A short description of test [2]: probe aDKK1 binding to arrayed compounds – biochemical, biotinylated probe, 635/667 nm fluorescence, primary screen (AID 1099).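 Further: score merges 667nm spot fluorescence with signal to noise across triplicate slides.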 The settings on record: small-molecule microarray, higher = more signal.
The nature of test [3]: probe aCHRDL2 binding to arrayed compounds – biochemical, biotinylated probe, 635/667 nm fluorescence, primary screen (AID 1100). As to conditions: small-molecule microarray, higher = more signal.
Test [4] in a line: change in splice reporter luminescence, either direction, cell-based, HEK293, spliceosome inhibition project, primary screen (AID 1101).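 Further: HEK293 cells carrying a splicing-competent luciferase reporter gene; test concentration not given here.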 The settings on record: HEK293 splicing luciferase reporter, 24 h, higher = more signal, called active from +8 up or from −8 down. (In general: In a reporter assay the amount or activity of a reporter protein is the signal.)
Test [5] addresses Fibroblast growth factor 10 (Homo sapiens) (UniProt O15520). As to the kind of experiment: compounds binding fibroblast growth factor 10 – biochemical, small-molecule microarray, 635 nm fluorescence, primary screen (AID 1102). The settings on record: FGF10 binding, fluorescence 635 nm, higher = more signal.
The subject of test [6] is glycogen synthase kinase-3 (GSK3A per assay name; protocol says GSK3B). As to the kind of experiment: compounds binding glycogen synthase kinase-3 – biochemical, small-molecule microarray, 635 nm fluorescence, GSK3A, primary screen (AID 1103). Further: the record names both GSK3A and GSK3B. As to conditions: fluorescence 635 nm, higher = more signal.
The target of test [7] is Epidermal growth factor receptor (Homo sapiens) (UniProt P00533). As to the kind of experiment: compounds binding epidermal growth factor receptor – biochemical, small-molecule microarray, 635 nm fluorescence, primary screen (AID 1104).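 Further: score merges 667 nm emission intensity with spot signal to noise over triplicate slides.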 As to conditions: EGFR binding, higher = more signal.
Sequence of Epidermal growth factor receptor (Homo sapiens) (P00533 whole entry, looked up): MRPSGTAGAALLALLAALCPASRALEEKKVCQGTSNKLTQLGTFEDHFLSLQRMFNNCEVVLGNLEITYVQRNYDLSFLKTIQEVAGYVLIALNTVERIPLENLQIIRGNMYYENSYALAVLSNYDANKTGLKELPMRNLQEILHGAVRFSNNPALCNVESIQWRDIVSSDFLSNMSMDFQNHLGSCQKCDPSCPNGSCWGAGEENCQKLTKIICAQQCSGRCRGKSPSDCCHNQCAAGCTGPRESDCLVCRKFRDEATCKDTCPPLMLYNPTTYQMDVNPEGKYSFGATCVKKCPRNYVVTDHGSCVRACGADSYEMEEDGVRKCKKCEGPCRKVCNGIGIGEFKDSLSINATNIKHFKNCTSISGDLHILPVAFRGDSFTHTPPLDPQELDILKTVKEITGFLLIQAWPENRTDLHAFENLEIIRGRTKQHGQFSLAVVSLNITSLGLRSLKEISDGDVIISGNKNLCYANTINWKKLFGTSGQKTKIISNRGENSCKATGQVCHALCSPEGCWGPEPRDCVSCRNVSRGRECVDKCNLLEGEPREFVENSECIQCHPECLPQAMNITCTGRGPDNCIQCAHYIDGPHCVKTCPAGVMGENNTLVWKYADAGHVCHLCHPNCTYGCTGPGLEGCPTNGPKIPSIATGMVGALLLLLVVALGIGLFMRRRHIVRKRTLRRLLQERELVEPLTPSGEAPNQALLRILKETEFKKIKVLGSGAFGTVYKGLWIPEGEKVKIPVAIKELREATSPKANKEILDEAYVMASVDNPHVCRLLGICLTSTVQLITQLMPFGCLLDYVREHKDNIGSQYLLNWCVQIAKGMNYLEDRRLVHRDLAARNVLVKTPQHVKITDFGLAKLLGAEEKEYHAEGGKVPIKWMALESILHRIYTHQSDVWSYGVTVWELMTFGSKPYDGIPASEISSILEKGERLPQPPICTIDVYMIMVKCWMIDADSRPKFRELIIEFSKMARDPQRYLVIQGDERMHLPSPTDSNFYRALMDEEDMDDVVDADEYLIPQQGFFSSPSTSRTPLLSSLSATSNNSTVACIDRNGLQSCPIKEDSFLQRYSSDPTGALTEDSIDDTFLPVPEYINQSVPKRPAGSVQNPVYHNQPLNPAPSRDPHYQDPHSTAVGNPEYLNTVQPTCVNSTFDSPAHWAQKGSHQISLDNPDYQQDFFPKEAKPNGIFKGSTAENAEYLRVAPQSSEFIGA
The target of test [8] is Follistatin-related protein 3 (Homo sapiens) (UniProt O95633). As to the kind of experiment: compounds binding follistatin-related protein 3 – biochemical, small-molecule microarray, 635 nm fluorescence, primary screen (AID 1105).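 Further: score merges emission near 667 nm and signal to noise per printed spot across three slides.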 The settings on record: FSTL3 binding, higher = more signal.
Sequence of Follistatin-related protein 3 (Homo sapiens) (O95633 whole entry, looked up): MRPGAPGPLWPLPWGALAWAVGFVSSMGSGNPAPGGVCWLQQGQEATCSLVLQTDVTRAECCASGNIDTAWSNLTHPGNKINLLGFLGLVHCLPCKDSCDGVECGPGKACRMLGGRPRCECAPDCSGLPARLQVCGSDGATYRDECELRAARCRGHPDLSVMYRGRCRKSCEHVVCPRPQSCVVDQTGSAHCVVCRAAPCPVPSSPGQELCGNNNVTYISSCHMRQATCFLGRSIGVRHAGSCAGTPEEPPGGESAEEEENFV
Test [9] deals with Dickkopf-related protein 1 (Homo sapiens) (UniProt O94907). As to the kind of experiment: small molecules binding DKK1 protein – biochemical, small-molecule microarray, 635 nm fluorescence scan, primary screen (AID 1106).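 Further: score merges emission near 667 nm with signal to noise over three replicate slides.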 As to conditions: higher = more signal.
Sequence of Dickkopf-related protein 1 (Homo sapiens) (O94907 whole entry, looked up): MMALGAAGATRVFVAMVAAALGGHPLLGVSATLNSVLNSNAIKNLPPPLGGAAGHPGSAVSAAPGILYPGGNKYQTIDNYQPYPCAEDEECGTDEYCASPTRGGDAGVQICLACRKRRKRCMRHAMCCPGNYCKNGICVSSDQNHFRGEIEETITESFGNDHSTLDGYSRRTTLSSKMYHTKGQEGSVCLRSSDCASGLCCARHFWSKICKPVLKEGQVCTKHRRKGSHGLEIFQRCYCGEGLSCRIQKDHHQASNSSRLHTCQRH
The test system of test [10] is Inhibin beta A chain (activin A). As to the kind of experiment: small molecules binding activin A – biochemical, small-molecule microarray, 635 nm fluorescence scan, primary screen (AID 1107).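 Further: mouse activin A protein probed at 4.33 µg/mL on printed slides; score merges bound-protein fluorescence near 667 nm with spot signal-to-noise.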 As to conditions: INHBA, higher = more signal.
Test [11] deals with Human papillomavirus type 1a protein E7 (residues 44-93). As to the kind of experiment: small molecules binding HPV E7 44-93 – biochemical, small-molecule microarray, residues 44-93, 635 nm fluorescence, primary screen (AID 1108).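 Further: E7 fragment applied at 1 µg/mL in TBST for 1 h at 4 C; score combines spot fluorescence with its signal to noise ratio.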 The settings on record: fluorescence 635 nm, higher = more signal.
The nature of test [12]: hepatitis C replication reporter changes, two-sided – Huh7 cells, luciferase reporter, HCV replication inhibitor project, primary screen (AID 1109).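 Further: huh7 hepatoma cells harbouring a luciferase neomycin HCV replicon reporter; luciferase luminescence as measure of HCV replicon replication; test concentration not given here.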 As to conditions: Huh7 HCV replicon luciferase reporter, 48 h; higher = more signal.
Test [13] has as its target Left-right determination factor 2 (Homo sapiens) (UniProt O00292). As to the kind of experiment: small molecules binding LEFTY2 protein – biochemical, small-molecule microarray, 635 nm fluorescence scan, primary screen (AID 1110). As to conditions: higher = more signal.
In test [14] the target is Calmodulin-1 (Homo sapiens) (UniProt P0DP23). As to the kind of experiment: small molecules binding calmodulin-1 with EGTA – biochemical, small-molecule microarray, Cy5-labelled CALM1, profiling panel (AID 1111).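 Further: labelled calmodulin applied in Tris saline Tween buffer holding calcium plus EGTA and DTT.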 As to conditions: Cy5-CALM1 binding fluorescence, higher = more signal.
Test [15] shares this target. As to the kind of experiment: small molecules binding Ca-loaded calmodulin-1 – biochemical, small-molecule microarray, Cy5-labelled CALM1, plus calcium, artefact control for SMM control-protein annotation, profiling panel (AID 1112).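 Further: score merges spot fluorescence with signal to noise from triplicate slides.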 The settings on record: Cy5-CALM1 binding fluorescence, higher = more signal.
Test [16] in a line: probe aWnt5a binding to arrayed compounds – biochemical, biotinylated probe, 635/667 nm fluorescence, primary screen (AID 1113).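 Further: score merges 667 nm fluorescence intensity with signal-to-noise per printed feature.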 The settings on record: small-molecule microarray, higher = more signal.
Test [17] is described as follows: probe aShh binding to arrayed compounds – biochemical, biotinylated probe, 635/667 nm fluorescence, primary screen (AID 1114).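 Further: probe is biotin-labelled aShh protein from a stem cell growth factor screen; measures binding of labelled protein to compounds printed on the slide; score merges feature fluorescence at 667 nm with signal-to-noise.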 As to conditions: small-molecule microarray, higher = more signal.
Test [18] is described as follows: probe aNog binding to arrayed compounds – biochemical, biotinylated probe, 635/667 nm fluorescence, primary screen (AID 1115).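 Further: probe is biotinylated aNog protein used at 0.15 µg/mL for 1 h at 4 C; z-score combines 667 nm fluorescence of each spot with its signal to noise.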 As to conditions: small-molecule microarray, higher = more signal.
Test [19] deals with Torsin-1A-interacting protein 1 (Homo sapiens) (UniProt Q5JTV8). As to the kind of experiment: compound microarray binding of lysate hLAP1 – cell lysate, small-molecule microarray, COS7 lysate, 635/667 nm fluorescence, primary screen (AID 1116). The settings on record: 635 nm fluorescence, higher = more signal.
Sequence of Torsin-1A-interacting protein 1 (Homo sapiens) (Q5JTV8 whole entry, looked up): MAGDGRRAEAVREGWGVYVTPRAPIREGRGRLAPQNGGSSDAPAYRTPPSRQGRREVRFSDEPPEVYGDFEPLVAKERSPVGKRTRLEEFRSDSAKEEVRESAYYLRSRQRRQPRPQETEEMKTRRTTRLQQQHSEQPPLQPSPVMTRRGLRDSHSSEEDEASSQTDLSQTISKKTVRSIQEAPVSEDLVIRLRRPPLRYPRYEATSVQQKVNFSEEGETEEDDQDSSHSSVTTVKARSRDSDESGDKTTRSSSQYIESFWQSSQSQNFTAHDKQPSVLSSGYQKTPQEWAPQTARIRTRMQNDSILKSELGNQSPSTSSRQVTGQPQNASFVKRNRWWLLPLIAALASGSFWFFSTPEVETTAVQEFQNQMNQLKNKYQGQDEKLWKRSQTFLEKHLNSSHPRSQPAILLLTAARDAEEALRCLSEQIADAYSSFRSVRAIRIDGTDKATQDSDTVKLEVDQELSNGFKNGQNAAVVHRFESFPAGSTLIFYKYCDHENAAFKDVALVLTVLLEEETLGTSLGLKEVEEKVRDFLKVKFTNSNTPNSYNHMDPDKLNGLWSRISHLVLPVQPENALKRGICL
The target in test [20] is Alpha-bungarotoxin (Bungarus multicinctus) (UniProt P60615). As to the kind of experiment: compounds binding labelled alpha-BTX control protein – biochemical, small-molecule microarray, Alexa647 label, 635/667 nm fluorescence, artefact control for SMM control protein annotation, profiling panel (AID 1117). The settings on record: alpha-BTX-A647 binding fluorescence, higher = more signal.
Sequence of Alpha-bungarotoxin (Bungarus multicinctus) (P60615 whole entry, looked up): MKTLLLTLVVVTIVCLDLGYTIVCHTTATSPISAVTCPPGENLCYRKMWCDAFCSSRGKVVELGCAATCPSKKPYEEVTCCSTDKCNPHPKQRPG

Sequence of Fibroblast growth factor 10 (Homo sapiens) (O15520 whole entry, looked up): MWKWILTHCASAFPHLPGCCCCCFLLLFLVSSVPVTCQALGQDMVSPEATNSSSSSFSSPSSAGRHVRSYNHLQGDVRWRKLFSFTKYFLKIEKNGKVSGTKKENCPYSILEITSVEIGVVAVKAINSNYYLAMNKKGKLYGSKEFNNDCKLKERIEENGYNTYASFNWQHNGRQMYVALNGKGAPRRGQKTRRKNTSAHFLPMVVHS
Sequence of Left-right determination factor 2 (Homo sapiens) (O00292 whole entry, looked up): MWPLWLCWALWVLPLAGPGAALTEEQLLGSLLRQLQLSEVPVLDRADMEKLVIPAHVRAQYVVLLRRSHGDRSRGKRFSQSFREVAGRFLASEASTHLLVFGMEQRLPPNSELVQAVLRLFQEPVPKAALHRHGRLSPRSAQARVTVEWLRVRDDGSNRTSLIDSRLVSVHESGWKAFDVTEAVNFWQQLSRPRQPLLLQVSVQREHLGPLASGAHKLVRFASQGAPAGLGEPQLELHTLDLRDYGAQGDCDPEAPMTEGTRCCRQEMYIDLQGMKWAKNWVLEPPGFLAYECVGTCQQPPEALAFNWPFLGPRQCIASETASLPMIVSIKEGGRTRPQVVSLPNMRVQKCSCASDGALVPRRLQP

As for `CC(C)N1CC=CC23O[C@@H]4/C=C\CCCOC(=O)C4[C@H]2C(=O)N(CCCO)[C@@H]3C1=O` (stereo not given in full), the composite z-score is 2.12 in test [1]; -0.201 in test [2]; 0.787 in test [3]; -0.352 in [5]; -0.762 in test [6]; -1.64 in test [7]. The composite z-score in [8] was -1.07; in test [9], -1; in test [10], 0.967; in test [11], -0.0197; in [13] it was -1.83; in test [14] it was -0.311. Moreover, the composite z-score was 0.412 in [15]; -0.14 in test [16]; -0.0959 in [17]; 0.0824 in test [18]; -0.0239 in test [19]; -2.18 in [20]. The z-score in test [4] is 0.073 (inactive); in test [12] it was -0.597.

For the molecule `NCCCCCCNC(=O)[C@@H]1C[C@@H]2C(=O)N[C@@H](Cc3ccccc3)C(=O)N2[C@@H]1c1ccc(O)cc1`, the composite z-score in test [1] worked out at 0.791; in test [2], 0.678; in test [3] it was 0.709; in test [5], 0.25; in [6], 0.717; in test [7], 0.0626. For the same molecule, the composite z-score in test [8] was found to be 0.367; in [9] it was 0.627; in test [10], 1.15; in [11] it was 1.12; in [13] it was 0.093; in test [14], 2. Moreover, the composite z-score in test [15] was 1.32; in test [16] it was -0.11; in test [17] it was 0.318; in test [18] it was 0.075; in test [19] it was 0.526; in test [20] it was 1.3. Besides, the figures for the z-score in test [4] and in test [12] were -0.573 (inactive) and 0.355, respectively.

Take `CCOC(=O)C[C@H]1[C@H](OC(=O)c2ccc(-c3ccccc3)cc2)[C@@H](NC(=O)c2ccccc2)c2cc(OCCCO)ccc2N1C(=O)c1ccccc1`: the composite z-score in [1] is 0.204; in test [2], 0.462; in test [3], 0.47; in test [5], 0.767; in test [6] it was 0.66; in test [7], -0.0664. Moreover, the composite z-score in test [8] is 0.235; in test [9], -0.188; in test [10], -0.649; in [11] it was 1.11; in test [13], 0.394; in [14], 2.04. Also, the composite z-score is 1.2 in [15]; -0.0718 in test [16]; 0.275 in test [17]; 0.165 in [18]; 0.67 in [19]; 1.09 in test [20]. Besides, the results for the z-score in [4] and in test [12] were -2.01 (inactive) and -1.58, respectively.

With `C=C(CCCC)/C(=C/C[C@H](OC(=O)c1ccncc1)c1ccc(CO)o1)c1cnc2ccccc2c1`, the composite z-score in test [1] is 1.14; in test [2] it was 0.248; in test [3] it was -0.0775; in [5], 1.09; in test [6] it was 1.19; in [7] it was 0.474. The composite z-score stood at 1.46 in [8]; 0.823 in test [9]; 1.46 in test [10]; 0.229 in test [11]; 0.429 in test [13]; 0.697 in test [14]. Also, the composite z-score is 0.244 in [15]; -0.0236 in test [16]; 0.0898 in test [17]; 0.995 in test [18]; 0.731 in [19]; 1.8 in test [20]. Further, the z-score in test [4] was -0.964 (inactive); in test [12] it was -1.89.

Take `COc1ccc([Si](C)(C)[C@H]2[C@H](CCO)O[C@@]3(C(=O)N(Cc4ccc(N5C(=O)c6cccc7cccc5c67)cc4)c4ccccc43)[C@@H]2C)cc1`: the composite z-score was 0.706 in [1]; 0.147 in [2]; 0.742 in test [3]; -0.0426 in [5]; -0.603 in [6]; -0.482 in test [7]. Further, the composite z-score was -0.959 in test [8]; -0.397 in test [9]; 0.48 in [10]; 0.0848 in test [11]; -0.385 in test [13]; 1.57 in test [14]. In addition, the composite z-score in test [15] is 1.28; in test [16] it was -0.129; in [17], -0.138; in test [18] it was 0.467; in test [19], 0.18; in test [20], 1.05. Also, the figures for the z-score in [4] and in [12] were -2.46 (inactive) and -4.78, respectively.

For `Cc1ccc(S[C@]2(C(=O)NCCN3CCOCC3)CC(=O)N(Cc3cc(C(F)(F)F)cc(C(F)(F)F)c3)[C@@H]2c2ccc(CO)cc2)cc1`, the composite z-score in test [1] was 1.71; in test [2], 0.523; in [3] it was 0.866; in [5], -0.703; in [6], -1.45; in test [7], -1.19. Further, the composite z-score is -1.15 in test [8]; -1.05 in [9]; 0.156 in test [10]; -0.233 in test [11]; -1.13 in test [13]; -0.411 in test [14]. In addition, the composite z-score is -0.132 in [15]; -0.175 in test [16]; -0.153 in test [17]; 0.455 in test [18]; -0.998 in test [19]; -0.842 in [20]. In addition, the z-score in test [4] was -0.688 (inactive); in [12], -0.429.
